This is an account of results in PubChem BioAssay (EPA / NIEHS).

Results filed as inconclusive are left out. Active and inactive are the calls of the source. How the source made its calls: active means hit-call score of the fitted dose curve at least 0.9, where 1 is the maximum; inconclusive means response in the unintended direction; inactive means score below 0.9.

Chain of Estrogen receptor (Homo sapiens) (P03372 whole entry, looked up): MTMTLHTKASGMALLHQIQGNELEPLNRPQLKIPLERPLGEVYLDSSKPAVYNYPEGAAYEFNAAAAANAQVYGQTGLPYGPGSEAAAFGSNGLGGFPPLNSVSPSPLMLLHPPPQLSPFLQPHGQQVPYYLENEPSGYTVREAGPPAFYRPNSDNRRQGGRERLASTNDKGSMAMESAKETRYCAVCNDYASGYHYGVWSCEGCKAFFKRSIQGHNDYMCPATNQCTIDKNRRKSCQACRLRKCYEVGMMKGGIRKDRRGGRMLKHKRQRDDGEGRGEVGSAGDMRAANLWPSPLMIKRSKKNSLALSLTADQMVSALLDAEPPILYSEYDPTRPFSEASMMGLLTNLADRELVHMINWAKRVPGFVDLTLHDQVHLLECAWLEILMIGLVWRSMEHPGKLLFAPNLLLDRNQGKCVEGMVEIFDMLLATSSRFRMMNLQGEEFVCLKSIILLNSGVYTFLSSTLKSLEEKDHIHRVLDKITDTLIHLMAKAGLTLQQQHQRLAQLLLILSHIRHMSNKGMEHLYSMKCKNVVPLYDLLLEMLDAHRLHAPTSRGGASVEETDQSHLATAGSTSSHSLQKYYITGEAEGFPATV

The experiment deals with Estrogen receptor (Homo sapiens) (UniProt P03372). In words: CCTE_Deisenroth_AIME_384WELL_LUC_Inactive: CCTE's 384-well Estrogen Receptor Transactivation Assay without AIME metabolic competence (ERTA luciferase; metabolism negative), Deisenroth Lab (AID 2284038).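 Further: VM7Luc4E2 breast cells given medium preincubated 2 h with S9-free microspheres; hits raise estrogen receptor luciferase signal so potencies reflect agonists.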 How it is done:
CCTE_Deisenroth_AIME_384WELL (AIME metabolism assay) is a cell-based, single-readout assay that uses VM7Luc4E2, a human mammary gland/breast cell line, with measurements taken at 24 hour after chemical dosing in a 384-well plate.CCTE_Deisenroth_AIME_384WELL_LUC_Inactive is one of four assay components measured or calculated from the CCTE_Deisenroth_AIME_384WELL assay. It is designed to make measurements of luciferase induction, a form of inducible reporter, as detected with bioluminescence signals by luciferase-coupled ATP quantitation technology.CCTE_Deisenroth_AIME_384WELL_LUC_Inactive is a component of the CCTE_Deisenroth_AIME_384WELL assay that measures the effect of retroftting the VM7Luc ERTA assay with the Alginate Immobolization of Metabolic Enzymes (AIME) metabolism method. AIME is optimized to impart phase I hepatic metabolism using phenobarbital/beta-naphthoflavone induced hepatic S9 from male Sprague Dawley rats. Parent chemicals are incubated for 2 hours in the AIME assay prior to transfer to the VM7Luc ERTA assay plate. […] This endpoint evaluates reporter induction in metabolism negative mode. Using a type of inducible reporter in VM7Luc cells, gain-of-signal activity can be used to understand changes in the reporter gene as they relate to xenobiotic metabolism and the gene ESR1. This assay endpoint, CCTE_Deisenroth_AIME_384WELL_LUC_Inactive, was analyzed in the positive analysis fitting direction relative to 17beta-estradiol as the positive control in the ERTA assay. To generalize the intended target to other relatable targets, this assay endpoint is annotated to the nuclear receptor intended target family, where the subfamily is steroidal.
The AIME procedure consists of a preparative "pre-stamping" step using a barium chloride/poly-L-lysine (PLL) solution followed by "stamping" the lid in alginate-hepatic S9 (metabolism positive) or alginate-water (metabolism negative) to form microspheres. Once stamping is completed, the AIME lids are placed in duplicate microplates (metabolism positive or negative) containing chemical solutions and incubated for two hours to facilitate metabolic reactions. The conditioned medium, containing parent chemical or metabolites, is then transferred to the cell-based VM7Luc Estrogen Receptor Transactivation Assay (ERTA) for 24 hours. A typical experimental design tests a 10-point concentration series (0.002 - 200 uM) for 8 compounds (96-well format)1 or 32 compounds (384-well format)2 in single technical replicate. AIME assay controls include trans-stilbene (bioactivated control) and ethylparaben (bioinactivated control). ERTA assay plate controls include 17-beta estradiol (positive control) and DMSO (solvent control). Experiments typically comprise a minimum of four experimental replicates (n=4).
With `CCCCOC(=O)C(C)O` (stereo unspecified), the outcome was inactive.

As for `CCOC(OCC)OCC`, the result was inactive. Still for that read-out and setting: for `CC(C)OC=O` the value was “inactive”; for `CCCCCCCC/C=C\CCCCCCCC(=O)OCC(O)CO` (stereo unspecified), “inactive”. Regarding `O=C(c1ccccc1)c1ccc(O)cc1O`, the half-maximal activity concentration (AC50) was 40.3 µM (active).

On to `Cc1ccc(O)c(-n2nc3ccccc3n2)c1`, for which the half-maximal activity concentration (AC50) was 38.2 µM (active). For `N#Cc1ccccc1O`, the compound was called inactive.

As for `OCC1CCCO1` (stereo unspecified), the compound was classed as inactive. As for `O=C1C=CC(=O)N1c1ccccc1`, the call was inactive. Same read-out and setting: for `CC(C)(C)c1cc(Cc2cc(C(C)(C)C)c(O)c(C(C)(C)C)c2)cc(C(C)(C)C)c1O` the value was “inactive”; for `CC(=O)CCC(C)C`, “inactive”.

What is called AC50 is the concentration at which the activity in the assay is half-maximal.
